Rows were chosen to be rich in hits. Some 2.2% of all compounds tested hit in one or more screens of this group.
VACV Venus inh – vaccinia inhibition (Venus reporter). Potency, µM (highest dose often 36.5 µM), usual class: inhibitors. AID 720580. Vaccinia virus Venus reporter expression, fluorescence. 330,000 tested, 0.46% active; calls by dose curve; tested in A549 cells; note: nearly all actives have a fitted effect of over 30% in size
FMDV antiviral – foot and mouth disease virus antiviral activity; FMDV antiviral cell-based qHTS; Potency, µM (series often up to 57.9 µM), hits mostly inhibitors; 410,000 tested, 1.2% active; AID 1159524; calls by dose curve; tested in HEK293T cells; note: read-out not given here; nearly all actives have a fitted effect of over 45% in size
Giardia FBPA inh – blocks Giardia fructose-bisphosphate aldolase activity | A8B2U2 | 290,000 tested, 0.71% active | purified Giardia FBPA | Potency, µM (series often up to 59.6 µM), hits mostly inhibitors; active = well fitted inhibition curve with a large enough effect; inconclusive = small, poorly fitted or top-dose-only effect, or effect the other way; note: nearly all actives have a fitted effect of over 55% in size
Target sequence (A8B2U2 whole entry, looked up): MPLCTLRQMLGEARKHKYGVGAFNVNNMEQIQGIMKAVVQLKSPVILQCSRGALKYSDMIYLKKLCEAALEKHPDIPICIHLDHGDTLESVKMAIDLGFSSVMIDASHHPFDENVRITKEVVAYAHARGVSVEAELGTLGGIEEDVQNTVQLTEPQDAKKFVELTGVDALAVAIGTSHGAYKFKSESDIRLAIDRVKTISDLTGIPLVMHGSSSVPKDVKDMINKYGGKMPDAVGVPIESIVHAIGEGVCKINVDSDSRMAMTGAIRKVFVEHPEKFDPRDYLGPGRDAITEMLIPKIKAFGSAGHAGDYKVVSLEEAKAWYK
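40 nM FBPA preincubated 10 min at RT with compound (up to 57.5 uM final), then substrate plus GAPDH/TPI/NAD/arsenate coupling and diaphorase/resazurin added. Fluorescence read after 20 min at RT, 525/598 nm.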
Vaccinia mCherry – vaccinia inhibition (mCherry reporter); Potency, µM (highest dose often 36.5 µM), usual class: inhibitors; Vaccinia virus mCherry reporter infection, fluorescence; 310,000 tested, 0.63% active; calls by dose curve; tested in A549 cells; note: nearly all actives have a fitted effect of over 35% in size
Large screens that a line does not name were inactive.

Cc1nc(-c2c(-c3ccc(O)cc3O)noc2C(F)(F)F)cs1	VACV Venus inh inconclusive, FMDV antiviral 35.5µM (no result: Vaccinia mCherry)
CCOc1ccccc1CNC(=O)Cn1nc(C)c2c(C)n(-c3ccc(C)cc3)nc2c1=O	FMDV antiviral 15.8µM (no result: VACV Venus inh, Vaccinia mCherry)
CCCCOc1ccc(Br)cc1/C(C)=N/NC1=NCCN1	VACV Venus inh 6.31µM, FMDV antiviral 14.1µM (no result: Vaccinia mCherry)
CC1C(=O)N(Cc2cccc(F)c2)c2ccccc2N1C(=O)c1ccccc1 (stereo not drawn)	FMDV antiviral 17.8µM
CCN(CC)C(=O)c1cccc(-c2csc(C(C)(O)c3cccc(OC)c3)n2)c1 (stereo not drawn)	FMDV antiviral 35.5µM (no result: Giardia FBPA inh)
CCOc1ccccc1CNC(=O)C1CCN(c2nnc(C)c3c(C)n(-c4ccc(C)cc4)nc23)CC1	VACV Venus inh 11.2µM, FMDV antiviral inconclusive, Vaccinia mCherry 11.2µM
Cc1cc(C)n(-c2cccc(C(=O)NCC3Cc4cc(Cl)cc(-c5cnccn5)c4O3)c2)n1 (stereo not drawn)	none (no result: Giardia FBPA inh)
O=C1C=CC(O)C2(CO)OC12 (stereo not drawn)	FMDV antiviral 28.2µM (no result: Giardia FBPA inh)
O=C(CC(c1ccccc1)c1cc(Br)ccc1O)NCC1(c2ccccc2)CCCC1 (stereo not drawn)	FMDV antiviral inconclusive (no result: Giardia FBPA inh)
CCOC(=O)c1c(C)n(C)c2ccc(OCC(O)Cn3c(C)nc4ccccc43)cc12 (stereo not drawn)	FMDV antiviral 17.8µM (no result: VACV Venus inh, Vaccinia mCherry)
COc1ccc(OC)c(CCNC(=O)C(C)n2nc(C)c3c(C)n(-c4ccc(C)cc4)nc3c2=O)c1 (stereo not drawn)	FMDV antiviral 3.55µM
CC(NC(=O)c1cc(F)ccc1F)c1nnc2n1CCN(Cc1ccccc1O)CC2 (stereo not drawn)	none (no result: Giardia FBPA inh)
COc1cccc(-c2ccc3c(c2)N(Cc2cccc(F)c2)C(=O)C(C)S3)c1 (stereo not drawn)	FMDV antiviral inconclusive (no result: Giardia FBPA inh)
Cc1nnc(N2CCC(C(=O)NCCc3ccccc3Cl)CC2)c2nn(-c3ccccc3)c(C)c12	VACV Venus inh inconclusive, Vaccinia mCherry 28.2µM (no result: Giardia FBPA inh)
CCOc1ccc(CN(C)c2nc(-c3cccnc3)nc3ccccc23)cc1OC	VACV Venus inh inconclusive, FMDV antiviral 25.1µM, Vaccinia mCherry inconclusive
CCN(CC)C(=O)c1cccc(-c2csc(C(C)(O)c3ccc(F)c(F)c3)n2)c1 (stereo not drawn)	VACV Venus inh inconclusive, FMDV antiviral 25.1µM, Vaccinia mCherry inconclusive (no result: Giardia FBPA inh)
CC1C(=O)N(Cc2ccccc2F)c2ccccc2N1C(=O)c1c(F)cccc1F (stereo not drawn)	FMDV antiviral 35.5µM (no result: VACV Venus inh, Vaccinia mCherry)
CC1=C(C(=O)Nc2cc(C(=O)N3CCN(c4ccc(Cl)cc4)CC3)ccc2C)SCCO1	FMDV antiviral 22.4µM (no result: Giardia FBPA inh)
O=S(=O)(NC(=S)c1ccccc1)c1ccccc1	none (no result: Giardia FBPA inh)
COc1cccc(CN2C(=O)C(C)N(C(=O)c3c(F)cccc3F)c3ccccc32)c1 (stereo not drawn)	FMDV antiviral 28.2µM (no result: VACV Venus inh, Vaccinia mCherry)
Nc1nc(-c2nn(Cc3ccccc3F)c3ncccc23)ncc1C1CC1	none (no result: VACV Venus inh, FMDV antiviral, Vaccinia mCherry)
O=C(NCCN1CCOCC1)c1cnn(-c2nccc(-c3ccccc3C(F)(F)F)n2)c1C1CC1	none (no result: Giardia FBPA inh)
O=S(=O)(c1nccs1)N1CCN(c2nc(-c3cccs3)nc3ccccc23)CC1	none (no result: FMDV antiviral, Giardia FBPA inh)
COC(=O)C1=C(C)N(Cc2ccccc2)C(=NCCc2cccnc2)N[C@H]1c1ccc(Br)cc1	VACV Venus inh 12.6µM, FMDV antiviral inconclusive, Vaccinia mCherry inconclusive
CCCNC(=O)C1(C)CCCN(C(=O)c2cccnc2Oc2ccccc2)C1 (stereo not drawn)	none (no result: Giardia FBPA inh)
CN(CC1COc2ccccc2O1)c1nc(-c2cccnc2)nc2ccccc12 (stereo not drawn)	FMDV antiviral 25.1µM, Vaccinia mCherry inconclusive
COC(=O)C1=C(C)N(Cc2ccccc2)C(=NCc2ccccc2)N[C@H]1c1cccc(C(F)(F)F)c1	VACV Venus inh 14.1µM, FMDV antiviral inconclusive, Vaccinia mCherry inconclusive (no result: Giardia FBPA inh)
CCOc1ccc(CNC(=O)C2CCN(c3nnc(C)c4c(C)n(-c5ccc(C)cc5)nc34)CC2)cc1	FMDV antiviral inconclusive (no result: VACV Venus inh, Vaccinia mCherry)
CCCc1nc2ccccc2n1CC(O)COc1ccc(C(=O)OC)cc1 (stereo not drawn)	FMDV antiviral 28.2µM (no result: Giardia FBPA inh)
CC(C)N=C(NS(=O)(=O)c1ccccc1)C(Cl)(Cl)Cl	VACV Venus inh 11.2µM, Vaccinia mCherry 14.1µM
CC(C)c1cc2c(c(O)c1O)[C@@]1(C(=O)O)CCCC(C)(C)[C@@H]1CC2	Giardia FBPA inh 9.98µM (no result: VACV Venus inh, FMDV antiviral, Vaccinia mCherry)
CN(Cc1ccccc1F)c1nc(-c2cccnc2)nc2ccccc12	FMDV antiviral inconclusive
c1ccc(CN2CCC(Nc3nc(-c4cccnc4)nc4ccccc34)CC2)cc1	VACV Venus inh 12.6µM, Vaccinia mCherry inconclusive
CCCNS(=O)(=O)c1ccc2nc(NC(=O)c3ccc(F)cc3)sc2c1	none (no result: Giardia FBPA inh)
COc1cc(=O)n2c(c1C(=O)N(C)Cc1nonc1C)CCN(C(=O)c1cc(C)cc(C)c1)CC2	none (no result: Giardia FBPA inh)
c1cncc(-c2nc(NCc3ccc4c(c3)OCO4)c3ccccc3n2)c1	FMDV antiviral inconclusive (no result: VACV Venus inh, Vaccinia mCherry)
c1cncc(-c2nc(NCC3COc4ccccc4O3)c3ccccc3n2)c1 (stereo not drawn)	VACV Venus inh 11.2µM, FMDV antiviral 22.4µM, Vaccinia mCherry inconclusive
Cc1ccc(-n2nc3c(N4CCC(C(=O)NCc5ccccc5C)CC4)nnc(C)c3c2C)cc1	none (no result: VACV Venus inh, Vaccinia mCherry)
C#Cc1cccc(C(=O)NCc2nc(-c3ccccc3NC(=O)C3CCCO3)oc2C)c1 (stereo not drawn)	none (no result: Giardia FBPA inh)
Cc1ccc(NC(=O)C2CCCN(c3nnc(C)c4c(C)n(-c5ccccc5)nc34)C2)cc1Cl (stereo not drawn)	VACV Venus inh 11.2µM, Vaccinia mCherry inconclusive (no result: Giardia FBPA inh)
Cc1nnc(N2CCC(C(=O)NCCc3ccccc3)CC2)c2nn(-c3ccc(Cl)cc3)c(C)c12	VACV Venus inh inconclusive, Vaccinia mCherry inconclusive (no result: Giardia FBPA inh)
Cc1ccc(C(C)C)c(OCc2ccc(C(=O)N/N=C/c3ccc(O)cc3O)cc2)c1	VACV Venus inh inconclusive, Vaccinia mCherry 1.58µM
CC1=C(C(=O)Nc2ccc(C(=O)N3CCN(c4cccc(Cl)c4)CC3)cc2)SCCO1	none (no result: VACV Venus inh, Vaccinia mCherry)
CCOC(=O)c1ccc(S(=O)(=O)N2CCN(c3nc(-c4ccccc4)nc4ccccc34)CC2)cc1	none (no result: FMDV antiviral, Giardia FBPA inh)
COCCNC(=O)C1(C)CCN(C(=O)c2cccnc2Oc2ccccc2)C1 (stereo not drawn)	VACV Venus inh 31.6µM, Vaccinia mCherry 28.2µM (no result: Giardia FBPA inh)
COc1ccccc1CCNC(=O)C1CCN(c2nnc(C)c3c(C)n(-c4ccc(C)cc4)nc23)CC1	VACV Venus inh 10µM, Vaccinia mCherry 14.1µM
CCC(=O)c1ccc(OCC(O)Cn2c(C)nc3ccccc32)cc1 (stereo not drawn)	FMDV antiviral inconclusive, Vaccinia mCherry inconclusive
O=C1NC(=O)N(Cc2ccccc2F)C1=O	Giardia FBPA inh inconclusive
COC(=O)N1C2=C(c3ccccc3[C@@H]1CC(=O)Nc1ccc(Br)cc1)[C@@H]1C(=O)N(c3ccccc3)C(=O)[C@@H]1[C@H](C)C2	none (no result: VACV Venus inh, FMDV antiviral, Vaccinia mCherry)
COc1ccc(NC(=O)CSc2nnc3c(n2)[nH]c2ccc(S(=O)(=O)N(C)C)cc23)c(OC)c1	none (no result: FMDV antiviral, Giardia FBPA inh)
Cc1nn(-c2ccccc2)c(C)c1CC(=O)NCC1Cc2cc(F)cc(-c3cccnc3)c2O1 (stereo not drawn)	none (no result: Giardia FBPA inh)
CCOCC	none (no result: VACV Venus inh, FMDV antiviral, Vaccinia mCherry)
Cc1ccc(-n2nc3c(N4CCC(C(=O)NCc5ccccc5Cl)CC4)nnc(C)c3c2C)cc1	VACV Venus inh 10µM, FMDV antiviral inconclusive, Vaccinia mCherry inconclusive (no result: Giardia FBPA inh)
